# Active and inactive are the calls of the source. Unless noted, no rule for the calls is given here.
# Assays:
# [1] = compound effects on lung adenocarcinoma cell viability – A549, calcein-AM fluorescence, 48 h, basal, profiling panel (AID 1162); conditions: higher = more signal; also: test concentration not given here
# [2] = compound effects on differentiated 3T3-L1 adipocyte viability – cell-based, 3T3-L1 adipocytes, calcein-AM fluorescence, 48 h, basal, profiling panel (AID 1163); conditions: 3T3-L1 adipocytes viability, higher = more signal; also: test concentration not given here
# [3] = compound effects on hepatocellular carcinoma cell viability – HepG2, calcein-AM fluorescence, 48 h, basal, profiling panel (AID 1164); conditions: higher = more signal; also: test concentration not given here
# [4] = compound effects on multiple myeloma cell viability – MM1S, calcein-AM fluorescence, 48 h, basal, profiling panel (AID 1165); conditions: higher = more signal; also: test concentration not given here
# [5] = calcein-AM signal in unstimulated myeloma cells – cell-based, calcein-AM fluorescence, 48 h, PK04 Diversity Set, profiling panel (AID 1166); conditions: RPMI8226 myeloma viability, higher = more signal;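 also: cells grown under basal conditions without added stimulus; test concentration not given here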
# [6] = JC-1 mitochondrial signal, unstimulated HepG2 cells – cell-based, JC-1 fluorescence, 24 h, 100 nL compound, profiling panel (AID 1167); conditions: HepG2 mitochondrial potential, higher = more signal; also: test concentration not given here
# [7] = JC-1 mitochondrial signal, unstimulated adipocytes – cell-based, JC-1 fluorescence, 3T3-L1 adipocytes, 24 h, 100 nL compound, profiling panel (AID 1168); conditions: JC-1 mitochondrial fluorescence, higher = more signal, called active from +8 up or from −8 down; also: test concentration not given here
# [8] = JC-1 mitochondrial signal, unstimulated myeloma cells – cell-based, JC-1 fluorescence, RPMI8226, 24 h, 100 nL compound, profiling panel (AID 1169); conditions: JC-1 mitochondrial potential fluorescence, higher = more signal; also: test concentration not given here
# [9] = JC-1 mitochondrial signal, unstimulated MM1S myeloma – cell-based, JC-1 fluorescence, 24 h, 100 nL compound, profiling panel (AID 1170); conditions: MM1S mitochondrial potential, higher = more signal; also: test concentration not given here
# [10] = resazurin metabolic signal in A549 cells – cell-based, resazurin fluorescence, 24 h, PK04 Diversity Set, profiling panel (AID 1171); conditions: A549 viability, higher = more signal, called active from +8 up or from −8 down; also: test concentration not given here
# [11] = resazurin metabolic signal in HepG2 cells – cell-based, resazurin fluorescence, 24 h, PK04 Diversity Set, profiling panel (AID 1172); conditions: HepG2 viability, higher = more signal; also: test concentration not given here
# [12] = budding yeast growth changes without added modifier – OD600, strain BY4716, 24 h, basal condition, primary screen (AID 1173); conditions: S. cerevisiae BY4716 growth, OD600, 24 h; higher = more signal, called active from +8 up or from −8 down
# [13] = viability profiling in MM1S myeloma cells – cell-based, resazurin fluorescence, basal, 24 h, PK04 Diversity Set, profiling panel (AID 1174); conditions: higher = more signal, called active from +8 up or from −8 down; also: test concentration not given here
# [14] = molecular target: Dihydroorotate dehydrogenase (quinone), mitochondrial (Plasmodium falciparum (isolate 3D7)) (UniProt Q08210); assay: inhibition of P. falciparum DHODH – biochemical, C-terminal His tag, absorbance 600 nm, primary screen (AID 1175); conditions: PfDHODH enzyme, DCIP absorbance 600 nm; higher = more signal, called active from +8 up or from −8 down;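 also: recombinant parasite enzyme with a five histidine tag at its C terminus; test concentration not given here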
# [15] = inhibition of PAO1 biofilm formation – strain PAO1, LB-PBS medium, absorbance 600 nm, primary screen (AID 1176); also: test concentration not given here; conditions: P. aeruginosa PAO1 growth/biofilm, A600, 12 h; higher = more signal
# [16] = growth modulation of vineyard yeast isolate – strain RM11-1a, OD600, basal, 24 h, primary screen (AID 1177);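 also: cultures grown under basal conditions with no added stressor; test concentration not given here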; conditions: S. cerevisiae RM11-1a growth, OD600, 24 h; higher = more signal, called active from +8 up or from −8 down
# [17] = growth of efflux-deficient E. coli DRC39 – strain DRC39, OD650, 24 h, E. coli filamentation inducers, primary screen (AID 1178);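 also: growth measured as culture turbidity by optical density at 650 nm; test concentration not given here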; conditions: E. coli DRC39 acrAB, higher = more signal, called active from +8 up or from −8 down
# [18] = growth of efflux-deficient E. coli DRC39 – strain DRC39, OD650, 48 h, E. coli filamentation inducers, primary screen (AID 1179);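 also: screen aims at cell division blockers that make cells filament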; conditions: E. coli DRC39 delta-acrAB growth, higher = more signal, called active from +8 up or from −8 down
# [19] = viability profiling in RPMI8226 myeloma cells – cell-based, resazurin fluorescence, basal, 24 h, PK04 Diversity Set, profiling panel (AID 1180); conditions: higher = more signal;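 also: RPMI8826 multiple myeloma cell line at 5000 cells per well; test concentration not given here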
# [20] = molecular target: E3 ubiquitin-protein ligase XIAP (Homo sapiens) (UniProt P98170); assay: small molecules binding XIAP protein – biophysical, small-molecule microarray, fluorescence 635 nm, primary screen (AID 1181); conditions: higher = more signal;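 also: score merges 667 nm emission and signal to noise over triplicate slides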
# E3 ubiquitin-protein ligase XIAP (Homo sapiens), sequence (P98170 whole entry, looked up): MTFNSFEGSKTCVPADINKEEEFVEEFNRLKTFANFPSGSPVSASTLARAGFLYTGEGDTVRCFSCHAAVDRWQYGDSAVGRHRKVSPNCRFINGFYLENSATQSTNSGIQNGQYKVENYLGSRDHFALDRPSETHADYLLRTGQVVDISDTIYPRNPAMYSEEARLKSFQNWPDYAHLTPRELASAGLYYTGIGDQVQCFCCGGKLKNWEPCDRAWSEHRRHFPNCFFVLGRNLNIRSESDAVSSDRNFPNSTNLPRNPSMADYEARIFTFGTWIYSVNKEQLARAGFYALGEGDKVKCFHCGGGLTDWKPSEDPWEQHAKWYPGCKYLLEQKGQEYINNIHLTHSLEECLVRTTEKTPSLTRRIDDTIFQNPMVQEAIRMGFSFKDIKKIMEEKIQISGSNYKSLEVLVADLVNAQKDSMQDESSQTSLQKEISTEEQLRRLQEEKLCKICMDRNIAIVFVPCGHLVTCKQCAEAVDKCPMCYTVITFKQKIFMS
# Dihydroorotate dehydrogenase (quinone), mitochondrial (Plasmodium falciparum (isolate 3D7)), sequence (Q08210 whole entry, looked up): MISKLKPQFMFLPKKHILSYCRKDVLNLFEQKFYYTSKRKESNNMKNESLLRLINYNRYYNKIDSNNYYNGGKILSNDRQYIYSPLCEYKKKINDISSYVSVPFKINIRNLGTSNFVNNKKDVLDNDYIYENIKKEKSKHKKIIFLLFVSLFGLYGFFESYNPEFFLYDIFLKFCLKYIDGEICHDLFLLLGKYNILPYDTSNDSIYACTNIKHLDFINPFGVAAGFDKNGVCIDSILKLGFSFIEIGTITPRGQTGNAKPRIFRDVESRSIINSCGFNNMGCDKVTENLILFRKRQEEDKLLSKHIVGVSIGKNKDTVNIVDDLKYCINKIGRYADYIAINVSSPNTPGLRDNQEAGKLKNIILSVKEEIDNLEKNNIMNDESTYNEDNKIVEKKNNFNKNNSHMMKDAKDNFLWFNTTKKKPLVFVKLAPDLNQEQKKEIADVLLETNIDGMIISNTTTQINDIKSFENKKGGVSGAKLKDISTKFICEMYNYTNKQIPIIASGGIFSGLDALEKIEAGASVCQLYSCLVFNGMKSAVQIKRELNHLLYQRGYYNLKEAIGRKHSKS
Compound,z-score [1],z-score [2],z-score [3],z-score [4],z-score [5],z-score [6],z-score [7],z-score [8],z-score [9],z-score [10],z-score [11],z-score [12],z-score [13],composite z-score [14],z-score [15],z-score [16],z-score [17],z-score [18],z-score [19],composite z-score [20]
CCCCCN1CC=CC23O[C@@H]4C=CCCOC(=O)C4[C@H]2C(=O)N(CCCCCCO)[C@@H]3C1=O (stereo not given in full),-0.182,-0.131,0.28,0.762,0.494,0.306,0.737 (inactive),0.548,-0.823,0.229 (inactive),0.678,0.605 (inactive),0.0267 (inactive),0.401 (inactive),0.55 (inactive),0.543 (inactive),0.649 (inactive),0.567 (inactive),0.424,0.0702
C=CCNC(=O)[C@@H]1[C@H]2C(=O)O[C@H](c3ccccc3)[C@H](c3ccccc3)N2[C@H](c2ccc(OCCO)cc2)[C@@]12C(=O)N(C(=O)OCCOC)c1ccc(C#Cc3ccc(OC)cc3)cc12,-0.528,0.786,-0.834,-0.845,-1.32,-0.638,0.8 (inactive),-0.813,-0.82,0.927 (inactive),-0.0068,1.21 (inactive),0.279 (inactive),-0.0464 (inactive),2.08 (inactive),2.57 (inactive),-0.709 (inactive),-0.73 (inactive),0.725,0.102
CCOC(=O)C[C@H]1[C@H](OC(=O)Cc2ccc3c(c2)OCO3)[C@@H](NC(=O)c2ccc3ccccc3n2)c2cc(OCCCO)ccc2N1C(=O)c1ccccc1,0.776,0.288,0.731,0.26,-1.09,2.52,0.0925 (inactive),-0.169,-1.07,0.231 (inactive),0.374,-0.407 (inactive),-1.51 (inactive),-0.32 (inactive),-0.325 (inactive),0.946 (inactive),-0.247 (inactive),0.208 (inactive),-0.139,0.134
C#Cc1cc2ccccc2oc1=O,-1.35,-1.04,-0.651,-0.932,-0.414,-1.5,0.272 (inactive),0.923,-0.99,-0.629 (inactive),0.236,-5.07 (inactive),-1.05 (inactive),-0.748 (inactive),-0.0322 (inactive),-0.874 (inactive),-1.46 (inactive),-1.25 (inactive),-1.14,-0.172
CC(C)C[C@@H]1NC(=O)[C@@H]2C[C@H](C(=O)NCCCCCCN)[C@H](c3cccc(OCCO)c3)N2C1=O,-0.038,0.971,-0.822,0.206,-0.703,-0.39,0.433 (inactive),-0.84,0.519,-0.862 (inactive),-0.821,-0.568 (inactive),0.542 (inactive),1.05 (inactive),0.379 (inactive),0.473 (inactive),-0.0795 (inactive),-0.74 (inactive),-0.0399,0.0264
CC(C)N1C(=O)C[C@@](C(=O)NC2CC2)(c2ccc([N+](=O)[O-])cc2)[C@H]1c1ccc(CO)cc1,0.219,1.98,1.03,0.941,-1.73,0.347,-0.0995 (inactive),-0.416,0.059,-0.0786 (inactive),-0.557,-0.693 (inactive),0.616 (inactive),-0.236 (inactive),1.6 (inactive),-0.437 (inactive),0.209 (inactive),0.167 (inactive),0.499,0.236
CC(=O)N1CC2(CC2)CC1c1ccccc1 (stereo not given),-1.64,0.334,-1.34,-0.386,-1.14,-1.15,-1.86 (inactive),0.0805,0.359,-0.714 (inactive),-0.603,1.12 (inactive),-1.89 (inactive),-0.448 (inactive),0.535 (inactive),0.0303 (inactive),-0.88 (inactive),-0.206 (inactive),-1.36,0.0116
C=CC[C@@H](OC(=O)Nc1ccc(OC)cc1)c1ccc(O)c(F)c1,-1.78,0.379,-2.39,-2.15,-2.51,-3.67,-1.37 (inactive),0.122,-1.07,-0.747 (inactive),-1.33,-16.3 (active),-1.32 (inactive),-2.55 (inactive),0.79 (inactive),-22 (active),0.924 (inactive),0.41 (inactive),-0.895,-0.0441
CCCC=C(CCC)[C@@H](NS(=O)(=O)c1ccc(C(F)(F)F)cc1)c1ccccc1,-0.511,-0.217,-0.832,-0.266,-1.86,-4.98,-0.61 (inactive),-0.519,-1.51,0.221 (inactive),0.281,1.55 (inactive),-0.489 (inactive),0.348 (inactive),1.03 (inactive),1.84 (inactive),-0.763 (inactive),-0.197 (inactive),-0.683,-0.206
